High-throughput results deposited in PubChem by National Center for Advancing Translational Sciences (NCATS).
DT40 TDP1 CPT – DT40-hTDP1 cell growth loss with CPT. chicken DT40 Tdp1-/-;hTDP1 cells + 20 nM CPT, ATP luminescence, 48 h. Potency, µM (highest dose often 46.2 µM), hits mostly inhibitors. hit rate 12% among 420,000. AID 686979; further: nearly all actives have a fitted effect of over 55% in size
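Cell growth measured by CellTiter-Glo luminescence after a minimum 48 h, 37 C compound exposure with 20 nM CPT in Tdp1-knockout DT40 cells stably expressing hTDP1, seeded 400/well; qHTS titration format.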
IL-1B inflam inh – inflammasome signaling inhibition, IL-1 beta readout | THP-1 LPS/ATP IL-1B secretion, AlphaLISA, 16 h; stronger effect = lower value | AID 743279 | hit rate 4.7% among 360,000 | activity change, % at 57.5 µM; in the data active means activity change below about -50%; inconclusive means mostly about -30% to -49%
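Secreted IL-1B measured by AlphaLISA bead assay after 16 h compound exposure of THP-1 cells; compounds (final up to 57.5 uM) added 1 h before LPS (250 ng/mL) and ATP (1.25 mM) stimulation; lower signal means less secretion.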
DT40 TDP1 no CPT – qHTS for Inhibitors of human tyrosyl-DNA phosphodiesterase 1 (TDP1): qHTS in cells in absence of CPT | DT40 Tdp1-/- hTDP1 cells, no CPT, ATP luminescence, 48 h | Potency, µM (highest dose often 46.2 µM), hits mostly inhibitors | hit rate 15% among 420,000; further: nearly all actives have a fitted effect of over 55% in size
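Luminescent ATP content (CellTiter-Glo) served as the growth readout. Knockout chicken DT40 cells expressing human TDP1 were exposed to compounds without camptothecin for a minimum 48 hr at 37 °C.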
ELG1 repair inh – blocks ELG1-dependent DNA repair in HEK293T cells. AID 504467. Potency, µM (top dose mostly 46.1 µM), most hits filed as inhibitors. HEK293T ELG1-luciferase reporter, luminescence, 16 h; DNA damage induced by 5-fluorouridine. hit rate 2.3% among 330,000; further: nearly all actives have a fitted effect of over 55% in size
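Reporter activity after DNA damage by 5-fluorouridine is monitored. Compound-treated cells incubate 16 hr at 37 °C, then ONE-Glo is added for 30 min before luminescence reading.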
Giardia killer – Giardia lamblia killing. hit rate 0.15% among 340,000. Giardia lamblia trophozoite viability. activity change, % at 7.66 µM, hits read low. AID 540267; in the data active means activity change below about -80%; inconclusive means between about -30% and that limit;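 further: parasites exposed to compound for two days anaerobically before the ATP read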
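Giardia trophozoites, 100 cells per well, were exposed to compounds for 48 hrs at 37 deg C under anaerobic conditions; viability was then read as ATP content by bioluminescence after 15-30 min at room temperature.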
TDP1 block – TDP1 (human) enzyme inhibition | Q9NUW8 | Potency, µM (highest dose often 130 µM), hits mostly inhibitors | hit rate 0.28% among 350,000 | recombinant TDP1, AlphaScreen DNA substrate cleavage | AID 485290; further: nearly all actives have a fitted effect of over 40% in size
Target sequence (Q9NUW8 whole entry, looked up): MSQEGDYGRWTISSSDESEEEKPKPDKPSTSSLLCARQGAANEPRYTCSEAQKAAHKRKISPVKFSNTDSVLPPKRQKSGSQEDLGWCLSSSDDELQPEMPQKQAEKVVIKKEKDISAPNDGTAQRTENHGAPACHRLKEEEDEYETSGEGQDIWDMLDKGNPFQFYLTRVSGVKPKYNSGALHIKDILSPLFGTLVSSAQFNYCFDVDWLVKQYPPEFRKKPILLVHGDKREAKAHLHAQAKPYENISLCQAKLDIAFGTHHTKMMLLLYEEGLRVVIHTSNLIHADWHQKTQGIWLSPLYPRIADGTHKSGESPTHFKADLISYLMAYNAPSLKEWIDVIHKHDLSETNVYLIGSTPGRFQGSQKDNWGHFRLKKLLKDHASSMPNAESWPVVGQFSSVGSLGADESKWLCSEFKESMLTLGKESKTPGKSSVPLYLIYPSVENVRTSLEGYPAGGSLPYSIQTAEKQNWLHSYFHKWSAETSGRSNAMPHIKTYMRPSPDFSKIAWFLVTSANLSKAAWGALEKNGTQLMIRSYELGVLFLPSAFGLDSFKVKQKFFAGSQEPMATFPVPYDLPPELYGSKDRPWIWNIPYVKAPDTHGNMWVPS
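Enzyme-compound mixtures sat 15 min at room temperature, followed by a 5 min reaction with 15 nM final substrate and 10 min with AlphaScreen beads. Recombinant human Tdp1 was used at 1 nM final.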
A number is an active result; . = inactive; ? = inconclusive; / = not tested or not shown; [ ] = dose if it differs, or a comment. Shown are actives, neighbours in structure and some others; about 19% of the full set was active somewhere. Unless noted, the call rests on the fitted dose curve; in most records, active means well fitted curve in the direction sought with a large enough effect; inconclusive means small, poorly fitted or top-dose-only effect, or another doubt; inactive means no such curve, though single readings can be large; an effect the other way counts as inactive or inconclusive.

SMILES | DT40 TDP1 CPT | IL-1B inflam inh | DT40 TDP1 no CPT | ELG1 repair inh | Giardia killer | TDP1 block
CCOc1ccc(-c2nc(C#N)c(NC3CC3)o2)cc1 | . | ? | ? | ? | . | .
O=C(Nc1cccc(S(=O)(=O)N2CCCCCC2)c1)c1cncc(Br)c1 | . | ? | ? | ? | . | .
C=CCC[C@H](CCCCC)OC(=O)/C=C/[C@H](O)[C@@H](O)C[C@H](O)CC=C | ? | . | 25.9µM | / | / | /
Cc1ccc(N(CC2CO2)S(=O)(=O)c2ccc([N+](=O)[O-])cc2)cc1 (centres undefined) | ? | . | . | . | . | .
CCNC(=O)c1c(NC(=O)c2nc(S(=O)(=O)CC)ncc2Cl)sc2c1CCCC2 | . | / | 0.73µM | / | / | .
Cc1ccc(S(=O)(=O)Nc2ccc(-n3cnnn3)cc2)cc1 | . | . | . | . | . | .
Cc1ccc(NC(=O)CN(C)C(=O)c2cccc(-n3cccc3)c2)cc1 | . | . | . | . | . | /
O=C1c2ccc3c4c(ccc(c24)C(=O)N1CCCCO)C(=O)N(CCCCO)C3=O | 2.06µM | -71.8 | 2.59µM | 2.06µM | ? | .
CC(C)(C)c1ccc(OCC(O)CN2CCc3ccccc3C2)cc1 (centres undefined) | 8.2µM | . | 16.4µM | / | . | /
COc1ccc(-c2c(C)[nH]n3c(=O)c(Cc4ccccc4)c(C)nc23)cc1 | 13µM | . | 21µM | ? | . | .
CN1CCN(c2ncc3nc(-c4ccccc4)c(=O)n(CCC#N)c3n2)CC1 | ? | / | 16µM | / | / | /
CCOc1ccc(NC2OCC(O)C(O)C2O)c([N+](=O)[O-])c1 (centres undefined) | . | . | . | . | . | .
N#CCC(=O)N/N=C/c1c(-c2ccccc2)n(-c2ccccc2)c2ccccc12 | ? | . | 20.6µM | ? | . | .
Cc1ccccc1-c1cncnc1N(C)Cc1ccco1 | . | / | . | / | / | 22µM
CNc1nc(Oc2cccc(NC(C)=O)c2)c2sccc2n1 | ? | . | . | / | / | /
Cc1cc(C(=O)N/N=C/c2ccc([N+](=O)[O-])o2)c(C)o1 | 20.6µM | . | 18.4µM | ? | -96.8 | .
COc1ccc(OC(=O)c2cccc([N+](=O)[O-])c2)c(C(=O)/C=C/c2cccs2)c1 | ? | -53 | ? | ? | . | .
Cc1cc(C)cc(NC(=O)Nc2c[nH]c(=O)[nH]c2=O)c1 | . | / | . | / | / | .
NC(c1ccccc1)c1csc(NC(=O)Nc2cccc(Cl)c2)n1 (centres undefined) | ? | -104 | ? | / | / | /
CCn1cc(C(=O)N2CCN(c3ccc(C)cc3)C(C)C2)c(=O)c2cc(S(=O)(=O)N3CCCC3)ccc21 (centres undefined) | ? | / | ? | / | / | .
Cc1ccc(-c2noc(-c3nnn(-c4ccc(Br)cc4F)c3C)n2)cc1 | ? | / | . | / | / | .
O=C(OCc1cn([C@H]2CN(CC3CCCCC3)[C@@H](c3ccc(Cl)cc3)C[C@@H]2O)nn1)c1ccccc1 | ? | . | 16.4µM | / | / | /
COc1ccc(-c2csc(C(NC(C)=O)c3cccc(F)c3)n2)cn1 (centres undefined) | 14.6µM | . | ? | / | / | /
COC(=O)[C@@]1(Cc2ccc(F)cc2)[C@H]2c3cc(C(=O)N(C)C)n(Cc4ccsc4Br)c3C[C@H]2CN1C(=O)c1ccccc1 | ? | . | ? | / | / | .
O=C(O)/C=C/C(=O)Nc1ccc(SC(F)(F)C(F)(F)C(F)(F)F)cc1 | . | -54.4 | . | . | . | .
SMILES | DT40 TDP1 CPT | IL-1B inflam inh | DT40 TDP1 no CPT | ELG1 repair inh | Giardia killer | TDP1 block
O=C(NNc1ccccn1)C(=O)NNS(=O)(=O)c1ccc(Cl)cc1 | ? | . | ? | . | . | .
Cc1ccccc1-c1noc(CSc2nc3ccccc3[nH]2)n1 | 18.4µM | / | 6.51µM | / | / | .
CC(C)(C)OC(=O)N[C@@H](C(=O)OC(C)(C)C)c1ccccc1 | ? | . | ? | ? | ? | .
Cc1c(C(=O)N2CCCC2)sc(NC(=O)c2cccc(Cl)c2)c1C#N | ? | . | 26µM | ? | . | .
COc1ccc(/C=C/C(=O)NCC2Cc3cccc(-c4nc(C)cnc4C)c3O2)cc1OC (centres undefined) | . | / | . | / | / | /
CN(N=O)c1ccc(/C=C/c2ccnc3ccccc23)cc1 | 7.94µM | / | 5.62µM | / | / | /
COc1ccc(S(=O)(=O)N2CC=C(c3ccccc3)CC2)cc1OC | ? | . | 23µM | / | / | /
COc1ccc(-c2cc(C(F)(F)F)nc(N3CCN(C)CC3)n2)cc1OC | ? | . | 21µM | ? | . | .
COc1ccc(-c2cn3c(n2)sc2cc(C(=O)NCc4cccs4)ccc23)cc1 | 10µM | / | 13µM | / | / | .
Cc1ccc2nc(SCC(=O)c3c(C)[nH]c4ccccc34)[nH]c2c1 | 23µM | ? | 18µM | ? | . | .
NC(=O)N/N=C/c1ccccc1OC(=O)c1cc2ccccc2oc1=O | . | . | . | ? | . | .
Cc1cc(C)c(C)c(S(=O)(=O)NC(C(=O)NCCc2ccco2)C(C)C)c1C (centres undefined) | . | . | . | . | . | .
Clc1ccc(-c2csc(Nc3ccccc3)[n+]2Cc2ccco2)c(Cl)c1 | ? | . | 23.1µM | ? | . | .
COC(c1ccccc1)c1c(-c2ccccc2)nn(C)c1Cl (centres undefined) | 1.5µM | . | ? | . | . | .
CCN(CC)c1ccc(/C=N/NC(=O)OC)c(O)c1 | ? | . | 26µM | ? | . | .
Clc1ccccc1-c1nnc(-c2ccccc2CNc2ccc(Br)cc2)o1 | ? | / | ? | / | / | .
Cn1c(=O)c(Nc2ccc(O)cc2)c2c3c(cccc31)C(=O)c1ccccc1-2 | 3.7µM | ? | 2.6µM | ? | . | .
CCOc1ccc(NC(=O)C2CC(=O)N(c3ccc(C(C)C)cc3)C2)cc1 (centres undefined) | . | / | . | / | / | /
COc1ccc(CNC(=O)c2cc3cc(S(=O)(=O)N4CCCCC4)ccc3n2C)c(OC)c1 | . | / | ? | / | / | .
COc1ccc(Nc2cc(Nc3ccccc3)ncn2)cc1 | . | . | . | ? | . | /
Cn1nnnc1SCC(=O)N1N=C(c2ccc(Cl)cc2)CC1c1ccco1 (centres undefined) | 20.6µM | . | 16.4µM | ? | . | .
CC(Sc1nnc(Nc2ccccc2)s1)C(=O)NC1CCCc2ccccc21 (centres undefined) | ? | . | 23µM | ? | . | .
CC1(C(=O)NS(=O)(=O)C2CC2)CCCN(C(=O)c2ccc(C(F)(F)F)cc2)C1 (centres undefined) | 0.73µM | . | 0.65µM | / | / | /
COc1ccccc1N(C(=O)c1snc(C(N)=O)c1N)C(C(=O)NCc1ccccc1)c1ccc(C)o1 (centres undefined) | ? | -73 | ? | . | . | .
O=C(CSc1nc(-c2ccco2)cc(C(F)(F)F)n1)Nc1cccnc1 | ? | . | 21µM | ? | . | .
Cc1cccnc1C(NC(=O)C1CCN(Cc2ccc(Oc3ccccc3)cc2)CC1)c1ccccc1 (centres undefined) | 15µM | ? | 18µM | / | / | /
